Test results from PubChem BioAssay (NCATS).
Where “and” joins values, the source holds several entries; their conditions need not be identical. Equal values may be shown once. Records with an inconclusive call do not appear. Calls of active or inactive are those of the source. Unless noted, calls come from the whole dose curve.

Assays:
[1] = target: Bile acid receptor (Homo sapiens) (UniProt Q96RI1); assay: qHTS assay for small molecule agonists of farnesoid X receptor signaling (AID 588527); conditions: HEK293T FXR-UAS-bla, beta-lactamase ratio, 16 h; activation: stronger effect = higher value;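 note: series mostly up to about 77 µM; 0% = vehicle basal and 100% = reference agonist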
Method in brief: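 FXR-UAS-bla HEK293T cells (10% dialyzed FBS) preincubated 5-7 h at 37 C, then compounds at up to 92 uM for 16 h at 37 C. CCF4 beta-lactamase read-out after 2 h RT. Normalized to chenodeoxycholic acid (100 uM) and DMSO; Hill fit gave EC50 and efficacy.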

[2] = target: Glucocorticoid receptor (Homo sapiens) (UniProt P04150); assay: qHTS assay for small molecule antagonists of glucocorticoid receptor signaling (AID 588533; active = well fitted inhibition curve with a large enough effect in the signal ratio, with a control signal flat, not every such curve was filed as active; the % refers to the signal ratio;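 note: cells stimulated with 2 nM dexamethasone as agonist; % is set by controls: 0 for no effect and ±100 for the full control effect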)
Method in brief: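 Antagonist-mode qHTS: compound titrations added to GRE-bla HeLa cells, then dexamethasone 2 nM final; 18 h, 37 C. CCF4 FRET fluorescence normalized to dexamethasone and DMSO; IC50 from Hill fit.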

[3] = target: Vitamin D3 receptor (Homo sapiens) (UniProt P11473); assay: qHTS assay for small molecule antagonists of vitamin D receptor signaling (AID 588541);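 note: receptor activated by calcitriol during compound treatment; series mostly up to about 77 µM; % is set by controls: 0 for no effect and ±100 for the full control effect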
Method in brief: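 Antagonist-mode beta-lactamase reporter assay: HEK293T VDR-UAS-bla cells were exposed to titrated compound alongside 1-alpha,25-dihydroxyvitamin D3 at 3 nM final for 16 h. Values were normalized to the 50 nM agonist control and DMSO basal, with IC50 and efficacy from Hill equation fits.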

[4] = target: Vitamin D3 receptor (Homo sapiens) (UniProt P11473); assay: qHTS assay for small molecule agonists of vitamin D receptor signaling (AID 588543);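 note: 0% = DMSO basal and 100% = reference agonist control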
Method in brief: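 Reporter cells (HEK293T, VDR-UAS-bla) were seeded in medium with 2% charcoal-stripped serum and incubated 5 h, then compounds in concentration series were added for 16 h at 37 °C. Stimulation was scaled between DMSO basal and 50 nM 1α,25-dihydroxyvitamin D3.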

[5] = target: Thyroid hormone receptor beta (Homo sapiens) (UniProt P10828); assay: qHTS assay for small molecule agonists of thyroid hormone receptor beta signaling (AID 588545)
Method in brief: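 Agonist activity was read as beta-lactamase CCF4 fluorescence (405 ex, 460/530 em), scaled between DMSO (0%) and 10 nM T3 (100%), then Hill-fitted for EC50 and efficacy. HEK 293 TR-UAS-bla cells in 2% charcoal/dextran FBS medium were exposed 18 h at 37 C.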

[6] = target: Thyroid hormone receptor beta (Homo sapiens) (UniProt P10828); assay: qHTS assay for small molecule antagonists of thyroid hormone receptor beta signaling (AID 588547; active = well fitted inhibition curve with a large enough effect in the signal ratio, with a control signal flat, not every such curve was filed as active; the % refers to the signal ratio;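 note: cells stimulated with 0.4 nM T3 agonist during compound exposure; series mostly up to about 77 µM; % is set by controls: 0 for no effect and ±100 for the full control effect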); conditions: TR-UAS-bla HEK293, beta-lactamase ratio, antagonist mode, 18 h
Method in brief: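 Inhibition of T3-driven (0.4nM final) beta-lactamase reporter activity was measured over 0.59 nM to 92 uM compound after 18 h at 37 C. The cells were GripTite HEK293 TR-UAS-bla in charcoal/dextran-stripped serum, with CCF4 ratio read-out and IC50 from Hill fits.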

[7] = qHTS assay for small molecule activators of the p53 signaling pathway (AID 651743; active = well fitted activation curve with a large enough effect in the signal ratio, not every such curve was filed as active; the % refers to the signal ratio; note: series mostly up to about 92 µM; % of control where 0% means no effect); conditions: HCT-116 p53RE-bla, beta-lactamase FRET ratio, 16 h; activation: stronger effect = higher value
Method in brief: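 Read-out is fluorescence intensity from the LiveBLAzer B/G FRET substrate, added for 2 hours at room temperature after HCT-116 p53RE-bla cells had been incubated with compounds for 16 hours at 37 C.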

[8] = qHTS assay for environmental chemicals that activate the Aryl hydrocarbon Receptor (AhR) signaling pathway (AID 651777; active = well fitted curve in the direction sought with a large enough effect; an effect the other way counts as inactive or inconclusive; note: % of control where 0% means no effect; nearly all actives have a fitted effect of over 15% in size); conditions: 1A2-DRE human hepatoma cells, luciferase, 24 h; activation: stronger effect = higher value
Method in brief: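 Concentration–response screening used 1,200 1A2-DRE cells per well, 24 hr compound exposure (37 C, 5% CO2), and One-Glo luminescence as the AhR-driven CYP1A2 reporter signal.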

[9] = qHTS assay for small molecule agonists of the antioxidant response element (ARE) signaling pathway measured by Nrf2-dependant transcriptional activity - cell viability counter screen (AID 720653; active = well fitted curve in the direction sought with a large enough effect in the repeat runs; an effect the other way counts as inactive or inconclusive; note: % is set by controls: 0 for no effect and ±100 for the full control effect); conditions: ARE-bla HepG2 viability, CellTiter-Glo ATP luminescence, 16 h; max response: stronger effect = lower value
Method in brief: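 Cytotoxicity counter screen: intracellular ATP quantified by CellTiter-Glo luminescence in the same ARE-bla HepG2 plates, after 16 h compound exposure and a 2 h beta-lactamase substrate step.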

[10] = qHTS assay for cell viability of HEK293 cells (AID 743288; active = well fitted curve in the direction sought with a large enough effect; an effect the other way counts as inactive or inconclusive; note: % is set by controls: 0 for no effect and ±100 for the full control effect; nearly all actives have a fitted effect of over 50% in size); conditions: ATP luminescence (CellTiter-Glo), 18 h; max response: stronger effect = lower value
Method in brief: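 HEK293 parental, 2,000 cells/well; ≥5 h pre-incubation 37 C; pintool compound addition; 18 h, 37 C; CellTiter-Glo 30 min RT; luminescence read.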

[11] = qHTS assay for cell viability of the p53RE-bla HCT-116 cell line (AID 743292; active = well fitted curve in the direction sought with a large enough effect; an effect the other way counts as inactive or inconclusive; note: % is set by controls: 0 for no effect and ±100 for the full control effect; nearly all actives have a fitted effect of over 55% in size)
Method in brief: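 Compound-exposed HCT-116 (p53RE-bla) cells, 4,000 per well, were kept 16 h at 37 C following a 5 h preincubation. Cell number was estimated from total ATP by CellTiter-Glo luminescence read after 30 min at room temperature.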

[12] = target: Peroxisome proliferator-activated receptor delta (Homo sapiens) (UniProt Q03181); assay: qHTS assay for small molecule agonists of peroxisome proliferator-activated receptor delta signaling (AID 588534);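 note: 0% = DMSO basal wells and 100% = positive control agonist at 10 µM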
Method in brief: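 Fluorescence from CCF4 substrate cleavage by beta-lactamase reporter, read 2 hrs at RT, measured agonist activity. Compounds were tested with 18 hrs exposure at 37 C. Concentration-response data fitted to Hill equation.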

[13] = qHTS assay for small molecule antagonists of peroxisome proliferator-activated receptor delta signaling (AID 588535); conditions: HEK293T PPARd-UAS-bla, beta-lactamase FRET ratio, 18 h; 460 nm channel;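 note: cells co-treated with a PPAR-delta agonist as stimulator during compound exposure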
Method in brief: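 HEK293T PPAR-delta-UAS-bla cells, 4000/well, 2% charcoal/dextran FBS; 5 h 37 C; cpd titration; 18 h 37 C; CCF4 2 h RT; FI 460/530 nm; Hill fit → IC50, efficacy.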

[14] = qHTS assay for small molecule agonists of retinoid X receptor alpha signaling (AID 588544); conditions: HEK293T RXRa-UAS-bla, beta-lactamase reporter, 18 h; 530 nm emission;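 for activation: 0% = DMSO basal wells and 100% = reference agonist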
[15] = target: Retinoic acid receptor RXR-alpha (Homo sapiens) (UniProt P19793); assay: as above
[16] = qHTS assay for small molecule antagonists of retinoid X receptor alpha signaling (AID 588546; active = well fitted inhibition curve with a large enough effect in the signal ratio, with a control signal flat, not every such curve was filed as active; the % refers to the signal ratio); conditions: HEK293T RXRa-UAS-bla, beta-lactamase ratio, antagonist mode; measured here: W530 green channel, cytotoxicity proxy
Method in brief: (§1)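 Beta-lactamase reporter inhibition, read as CCF4 fluorescence ratio (ex 405, em 460/530 nm) after 2 h at RT. HEK293T UAS-bla cells, 2500/well, were stimulated with 9-cis-RA at 500 or 100 nM final alongside test compound for 18 h at 37 C.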

[17] = target: Retinoic acid receptor RXR-alpha (Homo sapiens) (UniProt P19793); assay: as above; conditions: HEK293T RXRa-UAS-bla, beta-lactamase ratio, antagonist mode
Method in brief: as §1

[18] = target: Peroxisome proliferator-activated receptor alpha (Homo sapiens) (UniProt Q07869); assay: qHTS assay for small molecule agonists of the peroxisome proliferator-activated receptor alpha (PPARalpha) signaling pathway (AID 651778; active = well fitted curve in the direction sought with a large enough effect; an effect the other way counts as inactive or inconclusive; note: % of control where 0% means no effect); conditions: PathHunter PPARalpha complementation, chemiluminescence, 6 h; max response: stronger effect = higher value
Method in brief: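 Chemiluminescence from complemented enzyme reported PPARalpha activation in cells after 6 hr of compound treatment at 37 C. The detection reagent was incubated for 60 min at room temperature, and compounds were scored as agonists.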

[19] = qHTS assay for small molecule agonists of the antioxidant response element (ARE) signaling pathway measured by Nrf2-dependant transcriptional activity (AID 720636; active = well fitted curve in the direction sought with a large enough effect in the repeat runs; an effect the other way counts as inactive or inconclusive;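 note: HepG2 cells with an ARE-driven luciferase reporter; % of control where 0% means no effect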)
Method in brief: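 Attachment 6 hr at 37 C, then compound versus DMSO vehicle for 16 hr in ARE-luc HepG2 cells (1% dialyzed FBS); luminescence recorded 30 min after ONE-Glo addition at room temperature.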

[20] = target: Nuclear receptor subfamily 1 group I member 2 (Rattus norvegicus) (UniProt Q9R1A7); assay: qHTS assay for small molecule activators of the rat pregnane X receptor (rPXR) signaling pathway (AID 651751; call rule not given here; note: 0% is about no effect); conditions: rPXR reporter cells, luciferase (One-Glo), 24 h
Nuclear receptor subfamily 1 group I member 2 (Rattus norvegicus), sequence (Q9R1A7 whole entry, looked up): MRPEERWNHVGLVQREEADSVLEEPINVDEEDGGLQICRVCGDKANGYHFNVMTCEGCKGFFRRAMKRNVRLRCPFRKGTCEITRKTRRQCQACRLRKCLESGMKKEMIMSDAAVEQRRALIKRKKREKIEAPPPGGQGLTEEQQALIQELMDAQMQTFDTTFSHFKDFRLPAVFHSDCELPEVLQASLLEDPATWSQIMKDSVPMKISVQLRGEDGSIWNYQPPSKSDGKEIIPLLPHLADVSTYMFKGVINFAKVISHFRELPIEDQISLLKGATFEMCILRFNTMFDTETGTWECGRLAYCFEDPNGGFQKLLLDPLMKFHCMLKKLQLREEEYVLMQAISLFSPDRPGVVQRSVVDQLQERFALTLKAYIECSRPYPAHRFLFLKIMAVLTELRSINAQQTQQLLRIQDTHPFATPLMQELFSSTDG

Peroxisome proliferator-activated receptor alpha (Homo sapiens), sequence (Q07869 whole entry, looked up): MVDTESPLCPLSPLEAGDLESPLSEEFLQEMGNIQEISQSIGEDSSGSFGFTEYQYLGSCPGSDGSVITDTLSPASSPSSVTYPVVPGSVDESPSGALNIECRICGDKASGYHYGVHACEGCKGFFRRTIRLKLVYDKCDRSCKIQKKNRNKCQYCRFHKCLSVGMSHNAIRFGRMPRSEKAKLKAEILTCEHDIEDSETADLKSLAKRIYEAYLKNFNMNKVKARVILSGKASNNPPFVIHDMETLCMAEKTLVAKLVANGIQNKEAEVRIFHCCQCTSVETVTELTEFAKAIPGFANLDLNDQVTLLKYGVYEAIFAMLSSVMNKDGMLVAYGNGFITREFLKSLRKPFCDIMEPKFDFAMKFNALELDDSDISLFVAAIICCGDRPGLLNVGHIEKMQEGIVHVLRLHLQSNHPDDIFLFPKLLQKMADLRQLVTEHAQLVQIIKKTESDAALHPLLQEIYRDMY
Thyroid hormone receptor beta (Homo sapiens), sequence (P10828 whole entry, looked up): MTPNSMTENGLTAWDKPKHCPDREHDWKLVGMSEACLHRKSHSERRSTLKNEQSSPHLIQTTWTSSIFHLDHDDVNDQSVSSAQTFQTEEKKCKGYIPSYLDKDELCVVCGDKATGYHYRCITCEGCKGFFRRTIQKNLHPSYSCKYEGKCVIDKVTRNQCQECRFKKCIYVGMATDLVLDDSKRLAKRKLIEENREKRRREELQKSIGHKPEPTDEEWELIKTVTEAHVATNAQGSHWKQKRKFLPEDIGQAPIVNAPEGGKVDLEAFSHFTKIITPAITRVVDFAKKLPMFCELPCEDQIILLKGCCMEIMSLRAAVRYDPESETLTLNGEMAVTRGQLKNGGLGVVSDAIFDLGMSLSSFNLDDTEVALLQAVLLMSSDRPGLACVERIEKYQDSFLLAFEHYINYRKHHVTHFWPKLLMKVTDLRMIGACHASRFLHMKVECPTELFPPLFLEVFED
Vitamin D3 receptor (Homo sapiens), sequence (P11473 whole entry, looked up): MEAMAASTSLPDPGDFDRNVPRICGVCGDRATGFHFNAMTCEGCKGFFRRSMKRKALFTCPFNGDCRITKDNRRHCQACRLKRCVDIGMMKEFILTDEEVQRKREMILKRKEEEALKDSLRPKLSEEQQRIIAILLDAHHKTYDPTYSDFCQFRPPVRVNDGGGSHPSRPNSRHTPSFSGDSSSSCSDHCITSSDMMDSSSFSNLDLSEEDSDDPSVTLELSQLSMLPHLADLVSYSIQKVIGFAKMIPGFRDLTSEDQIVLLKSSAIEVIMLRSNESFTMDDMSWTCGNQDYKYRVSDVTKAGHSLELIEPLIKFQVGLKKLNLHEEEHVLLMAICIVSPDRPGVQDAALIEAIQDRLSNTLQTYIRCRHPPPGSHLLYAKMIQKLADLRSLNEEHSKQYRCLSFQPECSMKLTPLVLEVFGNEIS
Peroxisome proliferator-activated receptor delta (Homo sapiens), sequence (Q03181 whole entry, looked up): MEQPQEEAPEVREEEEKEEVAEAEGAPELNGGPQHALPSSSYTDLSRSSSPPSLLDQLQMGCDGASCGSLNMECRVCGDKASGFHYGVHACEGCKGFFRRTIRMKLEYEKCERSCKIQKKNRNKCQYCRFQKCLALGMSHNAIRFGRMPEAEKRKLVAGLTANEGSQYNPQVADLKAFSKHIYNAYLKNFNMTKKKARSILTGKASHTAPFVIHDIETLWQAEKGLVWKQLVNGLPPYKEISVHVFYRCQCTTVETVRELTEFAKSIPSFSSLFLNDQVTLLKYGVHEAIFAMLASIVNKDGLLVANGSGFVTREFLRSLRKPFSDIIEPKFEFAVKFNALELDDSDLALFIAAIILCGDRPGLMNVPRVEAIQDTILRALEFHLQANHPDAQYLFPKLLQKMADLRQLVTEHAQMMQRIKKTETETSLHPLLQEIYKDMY
Retinoic acid receptor RXR-alpha (Homo sapiens), sequence (P19793 whole entry, looked up): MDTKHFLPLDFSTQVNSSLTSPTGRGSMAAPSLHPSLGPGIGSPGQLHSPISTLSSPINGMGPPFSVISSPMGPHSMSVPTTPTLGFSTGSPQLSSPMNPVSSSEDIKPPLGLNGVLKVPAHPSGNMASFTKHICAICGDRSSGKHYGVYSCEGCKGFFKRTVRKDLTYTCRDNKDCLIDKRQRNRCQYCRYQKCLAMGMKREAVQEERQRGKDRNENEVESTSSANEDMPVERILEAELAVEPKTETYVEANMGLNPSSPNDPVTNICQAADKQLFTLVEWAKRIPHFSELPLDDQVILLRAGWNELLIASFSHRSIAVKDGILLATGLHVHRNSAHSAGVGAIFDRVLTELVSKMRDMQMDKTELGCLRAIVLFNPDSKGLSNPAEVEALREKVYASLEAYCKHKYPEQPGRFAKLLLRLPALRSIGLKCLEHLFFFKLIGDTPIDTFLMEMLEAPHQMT
Glucocorticoid receptor (Homo sapiens), sequence (P04150 whole entry, looked up): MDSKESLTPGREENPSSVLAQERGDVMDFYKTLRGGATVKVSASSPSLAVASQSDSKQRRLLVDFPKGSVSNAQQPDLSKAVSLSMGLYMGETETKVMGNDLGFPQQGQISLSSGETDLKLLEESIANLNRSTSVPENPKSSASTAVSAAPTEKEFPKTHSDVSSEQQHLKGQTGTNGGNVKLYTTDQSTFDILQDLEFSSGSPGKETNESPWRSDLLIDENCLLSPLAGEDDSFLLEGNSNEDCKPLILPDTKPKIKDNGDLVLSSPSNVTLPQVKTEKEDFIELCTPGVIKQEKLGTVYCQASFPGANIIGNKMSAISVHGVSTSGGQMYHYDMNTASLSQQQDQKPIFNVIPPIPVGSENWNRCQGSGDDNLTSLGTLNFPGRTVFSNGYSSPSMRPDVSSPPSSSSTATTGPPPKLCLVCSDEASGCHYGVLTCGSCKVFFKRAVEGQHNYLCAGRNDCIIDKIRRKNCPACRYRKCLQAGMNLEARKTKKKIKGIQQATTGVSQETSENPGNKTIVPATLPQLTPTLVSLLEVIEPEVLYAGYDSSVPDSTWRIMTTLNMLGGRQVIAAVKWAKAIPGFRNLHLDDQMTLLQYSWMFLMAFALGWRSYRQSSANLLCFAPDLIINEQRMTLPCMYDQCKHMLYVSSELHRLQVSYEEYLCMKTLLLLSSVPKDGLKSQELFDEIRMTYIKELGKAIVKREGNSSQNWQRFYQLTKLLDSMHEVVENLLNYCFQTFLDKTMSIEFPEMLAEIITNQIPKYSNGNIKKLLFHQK
Bile acid receptor (Homo sapiens), sequence (Q96RI1 whole entry, looked up): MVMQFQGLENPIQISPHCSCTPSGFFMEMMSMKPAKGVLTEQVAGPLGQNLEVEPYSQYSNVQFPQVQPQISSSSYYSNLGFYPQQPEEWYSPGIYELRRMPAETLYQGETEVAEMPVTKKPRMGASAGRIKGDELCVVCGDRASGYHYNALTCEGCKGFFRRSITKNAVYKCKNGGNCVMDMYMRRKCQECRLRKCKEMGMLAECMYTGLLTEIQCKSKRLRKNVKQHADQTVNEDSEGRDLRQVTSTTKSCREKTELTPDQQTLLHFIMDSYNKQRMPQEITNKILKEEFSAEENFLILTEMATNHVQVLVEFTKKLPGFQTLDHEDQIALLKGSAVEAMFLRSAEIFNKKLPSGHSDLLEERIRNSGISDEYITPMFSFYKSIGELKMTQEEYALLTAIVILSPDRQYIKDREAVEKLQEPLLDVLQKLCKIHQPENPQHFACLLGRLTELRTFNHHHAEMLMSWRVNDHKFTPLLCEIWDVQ

O=C(O)C1(O)c2ccccc2-c2ccc(Cl)cc21 (centres undefined)
inactive: activation [1] 8.73% | Potency [2] | Potency [3] | outcome [4] | Potency [5] | activity change % (negative = inhibition) [6] -1.32% | activation [7] 13.8% | activation [8] 9.46% | max response [9] -16.8% | max response [10] -18.3% | Potency [11]

CCOc1nc(F)cc2nc(S(=O)(=O)Nc3c(Cl)cccc3Cl)nn12
23.2%: max response [13]
inactive: activation [1] -0.748% | outcome [12] | Potency [3] | outcome [4] | Potency [15] | Potency [5] | max response [17] -25.7% | activity change % (negative = inhibition) [6] -10.3% | activation [7] 1.78% | activation [8] -0.921% | max response [18] -2.41% | Potency [19] | max response [9] -9.33% | max response [10] -11.2% | Potency [11] | max response [20] 1.99%
6.95%: max response [16]
3.57%: max response [14]

O=C(O)C(F)(F)C(F)(F)C(F)(F)C(F)(F)C(F)(F)C(F)(F)C(F)(F)C(F)(F)F
1.6% and -25.9%: max response [14]
-12.8% and -2.74%: max response [16]
inactive: activation [1] 3.01% and 1.7% | Potency [2] | outcome [12] | Potency [3] | outcome [4] | Potency [15] | max response [17] 2.77% and -39.3% | activity change % (negative = inhibition) [6] 1.6% and 0.325% | activation [7] 1.7% | activation [8] 2.07% and 1.12% | max response [18] -1.46% and 5.33% | Potency [19] | max response [9] 4.68% and -1.78% | max response [10] -7.25% and -13% | Potency [11] | max response [20] 1.17% and 2.66%
-4.97% and -33.9%: max response [13]

ClCc1ccccc1Cl
inactive: Potency [2] | Potency [3] | Potency [15] | Potency [5] | max response [17] 0.106% | activity change % (negative = inhibition) [6] -5.68% | activation [8] 0.685% | Potency [19] | max response [9] -2.98% | max response [10] -1.39% | Potency [11] | max response [20] -0.702%
-22.8%: max response [14]
-6.52%: max response [16]

CCOP(=S)(OCC)SC(CCl)N1C(=O)c2ccccc2C1=O (centres undefined)
3.14%: max response [16]
51.4%: max response [13]
inactive: outcome [12] | Potency [3] | outcome [4] | Potency [5] | max response [17] 7.55% | activation [7] -5.87% | activation [8] 0.999% | max response [18] -0.704% | max response [9] -13.6% | max response [10] -5.75% | Potency [11]

CC(C)C1(C)N=C(c2nc3ccccc3cc2C(=O)O)NC1=O (centres undefined)
6.33%: max response [16]
5.36%: max response [14]
inactive: Potency [2] | outcome [12] | Potency [3] | outcome [4] | Potency [15] | Potency [5] | max response [17] 4.25% | activity change % (negative = inhibition) [6] 9.94% | activation [7] 1.69% | activation [8] -0.47% | max response [18] 0.197% | Potency [19] | max response [9] -2.59% | max response [10] -6.66% | Potency [11] | max response [20] -1.98%
